Our source for the growth values is PubChem BioAssay (NCI).

Molecules are shown by their SMILES. Values joined by “and” are separate entries in the source; they are usually repeats but may differ in a detail not shown here. Equal values may be shown once. The panel holds about 83,000 compounds, 20% with a hit somewhere; the sample as a whole holds those more often.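 Cell lines were cultured in 96-well plates, exposed to a single compound concentration, and assessed for percent growth 48 hours later.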 Active and inactive are the calls of the source.

One assay concerns T-47D breast. As to the kind of experiment: NCI-60 one-dose screen, 48 h (100 = growth as untreated, 0 = no growth, -100 = all killed). The conditions noted are these: 10 µM. Here is the method:
Growth inhibition of the T-47D human tumor cell line is measured as a screen for anti-cancer activity. Cells are grown in 96 well plates and exposed to the test compound for 48 hours. Compounds are tested at a single concentration, which is 10^-5 M for most compounds. The reported endpoint is percent growth (GI% or GIPRCNT), where numbers from 0 - 100% represent growth inhibition, and numbers from -100% - 0 represent cell death. For example, a value of 40 represents 60% growth inhibition. A value of 0 means no net growth occurred over the course of the experiment. A value of -40 indicates 40% of cells at the beginning of the experiment died by the end of the experiment. A value of -100 means all cells are dead at the end of the experiment.
NCI-60 Human Tumor Cell Lines Screen was performed using the standard one-dose NCI protocol, which is described in more detail at https://dtp.cancer.gov/discovery_development/nci-60/default.htm.
Compounds with GIPRCNT values below 10 were considered active. Activity score was based on GIPRCNT using the following formula: […]
Score is 0 for GIPRCNT values of 100 or above, 50 for GIPRCNT values of 0, and 100 for GIPRCNT values of -100.
With `CC(=O)/C=C/c1ccc(OCc2ccc(C(C)(C)C)cc2)cc1`, the growth is 52.8% (inactive). Regarding `CC(=O)/C=C/c1ccc(N(CCO)Cc2ccc(C(C)(C)C)cc2)cc1`, the growth is 60.2% (inactive).

Staying with this assay, now noted: 10 µM unless noted.
On to `COc1cc(F)c(/C=C/c2cc(/C=C/c3cc(OC)c(OC)cc3F)n(-c3cc(F)cc(F)c3)n2)cc1OC`, for which the growth is 64% (inactive). Still for that read-out and setting: the value for `COc1cc(/C=C2\CCC/C(=C\c3cc(CN4CCCC4)c(O)c(OC)c3)C2=O)cc(CN2CCCC2)c1O` was 95.9% (inactive). Same read-out and setting: next, `CC[C@]1(O)CC2CN(CCc3c([nH]c4ccccc34)C(C(=O)OC)(c3cc4c(cc3OC)N(C=O)[C@H]3[C@@](O)(C(=O)OC)[C@H](OC(C)=O)[C@]5(CC)[C@@H]6C[C@@H]6CN6CC[C@]43[C@@H]65)C2)C1` (stereo not given in full): 72.1% (inactive); `COC1=CC(c2ccc[nH]2)=N/C1=C\c1[nH]c(C)c(C(=O)Oc2ccccc2)c1C`: -65.7% (active). In the case of `CCOC(=O)c1c(-c2ccc(C)cc2)c(C#N)c(=O)n(-c2cccc(C(F)(F)F)c2)c1N`, the growth was 99.9% (inactive). Regarding `CN(C)C(=O)c1cc2cnc(Nc3ccc(-c4csc5c(=S)cc(N6CCOCC6)oc45)cc3)nc2n1C1CCCC1`, the growth is -3.44% (active).

On to `COc1ccc(Nc2ncnc3ccc(-c4cncc(NS(C)(=O)=O)c4)cc23)cc1Cl`, for which the growth was -13.6% (active). Same read-out and setting: the value for `COc1ccc2c(c1)CCNC21C(=O)Nc2c(Br)cc(Br)cc21` (stereo not given) was 90.3% (inactive).

On to `COc1ccc(Nc2nn3c(SCC(=O)c4ccc(C)cc4)nnc3s2)cc1`, for which the growth was 73.2% (inactive). The same measure, in the same setting: next, `CCOC(=O)c1cc2c(n1Cc1cc(OC)cc(OC)c1Br)-c1nc(NC(C)=O)sc1CCC2`: 38.5% (inactive).

With `COc1ccc2c(c1)CC[C@@H]1[C@@H]2CC[C@]2(C)C3C(=CCC4C(=O)N(c5ccccc5)C(=O)C43)C[C@@H]12` (stereo not given in full), the growth was 99.6% (inactive). In the case of `CC1(Cc2ccccc2)CC2=C(C(=O)O1)C(c1ccccc1)NC(=O)N2` (stereo not given), the growth was 97% (inactive).

As for `CCOC(=O)C(=Cc1ccc(C#N)cc1)C(=O)OCC`, the growth was 9.64% (active).

In the case of `N#C/C(=C\c1ccc(Br)cc1)n1nnc2c(F)cccc21`, the growth is 14.2% (inactive).

Take `COCCOc1cc2ncnc(N3CCN(S(=O)(=O)c4ccccc4Cl)CC3)c2cc1OCCOC`: the growth was 80.6% (inactive). On the same count and under the same terms, the value for `O=C(NCc1ccc(Cn2c(=O)sn(-c3ccc(Cl)cc3)c2=O)cc1)OCc1ccc2c(Cl)cc(Cl)c(O)c2n1` was 60.2% (inactive).

In the case of `O=C1OCC2=C1C(c1cccc(C(F)(F)F)c1)c1cc3c(cc1N2CCO)OCCO3` (stereo not given), the growth is 51% (inactive). Same read-out and setting: next, `O=C(CCN1CCOCC1)Nc1cccc(-n2cc(-c3ccncc3)c(-c3ccc(Cl)c(O)c3)n2)c1`: 38.3% (inactive); `CN1CCN(C(=O)OCc2nc3c(N4CCOCC4)nc(Cl)nc3n2C)CC1`: -29.3% (active); `C=C(CN1CC=CCC1)[C@@H]1CC[C@]2(COC(C)=O)CC[C@]3(C)[C@H](CC[C@@H]4[C@@]5(C)CC[C@H](O)C(C)(C)[C@@H]5CC[C@]43C)[C@@H]12`: 78.7% (inactive).

Turning to `CC(C)(C)c1cc(C(C)(C)c2ccccc2)cc(Cc2cc(C(C)(C)c3ccccc3)cc(C(C)(C)C)c2O)c1O`, the growth was 95.3% (inactive).

On to `Cc1cc(N2CCCCC2)nc(NCc2cc(Nc3ccnc4cc(Cl)ccc34)ccc2F)n1`, for which the growth was -60.6% (active). Same read-out and setting: next, `CCCCCCCCN(CCCCCCCC)CC(O)c1cc(Cl)ccc1OC` (stereo not given): 51% (inactive).

As to `Cc1nonc1-c1ccc2c(c1)OCO2`, the growth was 88.5% (inactive) and 98.4% (inactive). The same measure, in the same setting: next, `OB(O)c1ccsc1-c1nc2ccc3[nH]ncc3c2c2c1CCCC2`: 53.5% (inactive). For `O=S(=O)(O)c1ccc(N=Nc2ccc(N=Nc3cccc4ccccc34)c(S(=O)(=O)O)c2)cc1`, the growth is 81.3% (inactive). The same measure, in the same setting: the value for `COc1cc(/C=C2/C=C(c3ccc(C(C)(C)C)cc3)N(CCc3ccc(S(N)(=O)=O)cc3)C2=O)cc(OC)c1OC` was 18.2% (inactive).

With `CCN1CCN(C(=O)[C@]23CC[C@@H](C)[C@H](C)[C@@H]2C2=CC[C@@H]4[C@@]5(C)CCC(=O)C(C)(C)[C@@H]5CC[C@@]4(C)[C@]2(C)CC3)CC1`, the growth is 8.54% (active). On the same count and under the same terms, the value for `COc1ccc(/C=C/C(=O)c2cc3c(N)c(C(=O)Nc4ccccc4Cl)sc3nc2C)cc1` was 30.3% (inactive). As to `C=C1CCC2C3(C)COC(c4ccc(NC(C)=O)cc4)OC3CCC2(C)C1C/C=C1/C(=O)OCC1O` (stereo not given), the growth is 29.4% (inactive). The same measure, in the same setting: next, `N=C1/C(=C2\NC3C=CC=CC3S2)C(c2ccc(Cl)cc2)C2C(=O)N(c3ccccc3)C(=S)N12` (stereo not given): 102% (inactive). Still for that read-out and setting: the value for `Cc1ccc(Cl)cc1N1CCN(C(=O)[C@@H]2C[C@@H]2c2ccc(F)cc2)CC1` was 83.4% (inactive); that for `COc1nc2ccc(C)cc2cc1/C=[N+](\[O-])c1ccccc1` was 66.5% (inactive). For the compound `Brc1ccc(/C=C(/C2=NCCN2)n2ccc3ccccc32)cc1`, the growth was 53.1% (inactive). The same measure, in the same setting: the value for `Cc1ccc(C(=O)c2ccc(CC(=O)N=Nc3c(O)[nH]c4ccc(OC(F)(F)F)cc34)n2C)cc1` was 74.5% (inactive); that for `Nc1ccc(-c2ccc(N)c(Br)c2)cc1Br` was 40.9% (inactive).

Still in this assay, the particulars now being: 100 µM.
Consider `CC(=O)/C=C/c1ccc(OCc2ccc(C(C)(C)C)cc2)cc1`, for which the growth is 5.88% (active). The same measure, in the same setting: the value for `CC(=O)/C=C/c1ccc(N(CCO)Cc2ccc(C(C)(C)C)cc2)cc1` was -83.2% (active).
